Inconclusive results are not listed. The source made the active and inactive calls. Calls follow the shape of the dose curve; as a rule, active = well fitted curve in the direction sought with a large enough effect; inconclusive = small, poorly fitted or top-dose-only effect, or another doubt; inactive = no such curve, though single readings can be large; an effect the other way counts as inactive or inconclusive.
What was measured:
[1] = qHTS of pediatric cancer cell lines to identify multiple opportunities for drug repurposing: Primary screen for LAN-5 cells (AID 1347100); also: potency is read from the fitted curve at half-maximal effect
How it was run: (§1)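 Cells (500-1,000/well) rested 5 h, then received compounds for 48 h; metabolically active cells were measured by CellTiter-Glo luminescence. Final concentrations spanned up to 46 µM (MIPE, 11-point) or 0.59 nM-46 µM (NPC, 8-point) in primary screens, 11-point in follow-ups.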

[2] = qHTS of pediatric cancer cell lines to identify multiple opportunities for drug repurposing: Primary screen for BT-12 cells (AID 1347101); also: nearly all actives have a fitted effect of over 25% in size; also: potency is read from the fitted curve at half-maximal effect
How it was run: as §1

[3] = qHTS of pediatric cancer cell lines to identify multiple opportunities for drug repurposing: Primary screen for OHS-50 cells (AID 1347103); also: nearly all actives have a fitted effect of over 40% in size; also: potency is read from the fitted curve at half-maximal effect
How it was run: as §1

[4] = qHTS of pediatric cancer cell lines to identify multiple opportunities for drug repurposing: Primary screen for MG 63 (6-TG R) cells (AID 1347105); also: nearly all actives have a fitted effect of over 50% in size; also: potency is read from the fitted curve at half-maximal effect
How it was run: (§2)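 Quantitative HTS format: each compound titrated (MIPE 11 points from 0.78 nM, NPC 8 points from 0.59 nM) onto cells plated 5 hours earlier. After 48 h at 37 degrees C, CellTiter-Glo luminescence was recorded.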

[5] = qHTS of pediatric cancer cell lines to identify multiple opportunities for drug repurposing: Primary screen for control Hh wild type fibroblast cells (AID 1347106);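 also: series mostly up to about 46 µM; a drop in luminescence marks cytotoxicity and a rise apparent proliferation; nearly all actives have a fitted effect of over 55% in size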
How it was run: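 Cells (500-1,000/well) in growth media were settled 5 h at 37 degrees C, then given compounds for 48 h. Viability was read as CellTiter-Glo luminescence. Primary runs used MIPE at 11 points (0.78 nM-46 µM) and NPC at 8 points (0.59 nM-46 µM); follow-ups used 11 points.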

[6] = qHTS of pediatric cancer cell lines to identify multiple opportunities for drug repurposing: Primary screen for Rh30 cells (AID 1347107); also: nearly all actives have a fitted effect of over 75% in size; also: potency is read from the fitted curve at half-maximal effect
How it was run: as §1

[7] = qHTS of pediatric cancer cell lines to identify multiple opportunities for drug repurposing: Primary screen for Rh41 cells (AID 1347108); also: nearly all actives have a fitted effect of over 70% in size; also: potency is read from the fitted curve at half-maximal effect
How it was run: as §2

[8] = qHTS of pediatric cancer cell lines to identify multiple opportunities for drug repurposing: Confirmatory screen for LAN-5 cells (AID 1347113); also: nearly all actives have a fitted effect of over 65% in size; also: potency is read from the fitted curve at half-maximal effect
How it was run: as §1

[9] = qHTS of pediatric cancer cell lines to identify multiple opportunities for drug repurposing: Confirmatory screen for NB-EBc1 cells (AID 1347115);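 also: cells exposed to compound for 48 h before the viability read; nearly all actives have a fitted effect of over 45% in size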; also: potency is read from the fitted curve at half-maximal effect
How it was run: as §1

[10] = qHTS of pediatric cancer cell lines to identify multiple opportunities for drug repurposing: Confirmatory screen for MG 63 (6-TG R) cells (AID 1347119); also: nearly all actives have a fitted effect of over 55% in size; also: potency is read from the fitted curve at half-maximal effect
How it was run: as §1

[11] = qHTS of pediatric cancer cell lines to identify multiple opportunities for drug repurposing: Primary screen for RD cells (AID 1347104); also: nearly all actives have a fitted effect of over 55% in size; also: potency is read from the fitted curve at half-maximal effect
How it was run: as §2

[12] = qHTS of pediatric cancer cell lines to identify multiple opportunities for drug repurposing: Confirmatory screen for A673 cells (AID 1347110);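 also: cells exposed to compound for 48 h before the viability read; nearly all actives have a fitted effect of over 65% in size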; also: potency is read from the fitted curve at half-maximal effect
How it was run: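 A673 cells seeded at 500-1,000 cells/well, rested 5 h, then dosed; primary MIPE 11-point (0.78 nM to 46 µM), NPC (0.59 nM to 46 µM); confirmatory 11-point. CellTiter-Glo luminescence after 48 h.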

[13] = qHTS of pediatric cancer cell lines to identify multiple opportunities for drug repurposing: Confirmatory screen for SK-N-MC cells (AID 1347111);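 also: potency is read from the fitted curve at half-maximal effect; cells exposed to compound for 48 h before the readout; nearly all actives have a fitted effect of over 70% in size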
How it was run: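 Seed 500-1,000 cells/well; rest 5 h at 37 degrees C. Pin-transfer compounds, 11-point titration. Incubate 48 h. Add CellTiter-Glo, 15 min RT, read luminescence.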

[14] = qHTS of pediatric cancer cell lines to identify multiple opportunities for drug repurposing: Confirmatory screen for DAOY cells (AID 1347114); also: nearly all actives have a fitted effect of over 65% in size; also: potency is read from the fitted curve at half-maximal effect
How it was run: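 Viability measured as metabolically active cells via CellTiter-Glo luminescence following 48 hours of compound exposure, 11-point dilutions in confirmatory testing. 500-1,000 cells/well plated 5 hours before dosing; controls were DMSO and 2.3 µM bortezomib.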

[15] = qHTS of pediatric cancer cell lines to identify multiple opportunities for drug repurposing: Confirmatory screen for TC32 cells (AID 1347118);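 also: potency is read from the fitted curve at half-maximal effect; cells exposed to compound for 48 h before the read; nearly all actives have a fitted effect of over 65% in size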
How it was run: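 qHTS, TC32, 48 h drug treatment, CellTiter-Glo luminescence as a proxy for metabolically active cells; primary top concentration 46 µM (MIPE 11-pt, NPC 8-pt); confirmatory 11-pt.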

[16] = qHTS of pediatric cancer cell lines to identify multiple opportunities for drug repurposing: Confirmatory screen for control Hh wild type fibroblast cells (AID 1347121); also: nearly all actives have a fitted effect of over 70% in size; also: potency is read from the fitted curve at half-maximal effect
How it was run: as §1

[17] = qHTS of pediatric cancer cell lines to identify multiple opportunities for drug repurposing: Confirmatory screen for NB1643 cells (AID 1347109); also: potency is read from the fitted curve at half-maximal effect; nearly all actives have a fitted effect of over 45% in size
How it was run: as §1

[18] = qHTS of pediatric cancer cell lines to identify multiple opportunities for drug repurposing: Confirmatory screen for BT-37 cells (AID 1347117); also: potency is read from the fitted curve at half-maximal effect; nearly all actives have a fitted effect of over 55% in size
How it was run: as §1

Measured: Potency

C[C@H]1[C@H](O)O[C@@H]2O[C@@]3(C)CC[C@@H]4[C@H](C)CC[C@@H]1[C@@]24OO3
inactive: [5] | [6] | [7]
active: [1] 6.62 µM | [2] 1.53 µM | [3] 1.37 µM | [4] 23.5 µM

N#CC(=C1Nc2ccccc2S1)c1ccnc(OCc2ccc(CN3CCOCC3)cc2)n1
active: [1] 1.48 µM | [2] 0.172 µM | [3] 0.344 µM | [4] 3.72 µM
inactive: [8] | [9] | [10]

CCN(CCO)CCCOc1ccc2c(Nc3cc(CC(=O)Nc4cccc(F)c4)[nH]n3)ncnc2c1
active: [1] 0.0372 µM | [12] 10.4 µM | [13] 0.104 µM | [15] 0.0414 µM
inactive: [2] | [11] | [4] | [5] | [6] | [14] | [9] | [16]

CN(C)c1ccc(-c2nc3ncc(Cl)c(N4CCN(CC(=O)Nc5nccs5)CC4)c3[nH]2)cc1
inactive: [2] | [4] | [5]
active: [1] 0.833 µM

C[C@@H]1CC=CC=CC=CC=C[C@@H](O[C@@H]2O[C@H](C)[C@@H](O)[C@H](N)[C@H]2O)C[C@@H]2O[C@](O)(C[C@@H](O)C[C@@H]3O[C@@H]3C=CC(=O)O1)C[C@H](O)[C@@H]2C(=O)O
active: [2] 15.3 µM | [3] 9.68 µM
inactive: [1] | [5]

CCC[C@H](Nc1nc(-c2ccc(NC(=O)NCC)c(OC)c2)ncc1C)c1cccnc1
inactive: [4] | [5] | [6]
active: [1] 0.0105 µM | [2] 0.0109 µM | [3] 0.0137 µM | [17] 0.165 µM | [12] 0.233 µM | [8] 0.414 µM | [14] 0.0827 µM | [9] 0.329 µM | [18] 0.329 µM | [15] 0.117 µM

CNC1[C@H](O)C(O[C@@H]2C(O)C(O[C@H]3O[C@H]([C@@H](C)NC)CC[C@H]3N)[C@@H](N)C[C@H]2N)OC[C@]1(C)O (stereo partly specified)
inactive: [1] | [2] | [3] | [11] | [5] | [6] | [7]

CCC=CC[C@H]1C(=O)CC[C@@H]1CC(=O)OC
inactive: [1] | [2] | [3] | [4] | [5] | [6] | [7]

Nc1[nH]nc2nnc(-c3c(-c4ccccc4)nn4ccccc34)cc12
inactive: [14]
active: [1] 6.62 µM | [2] 6.85 µM | [3] 1.93 µM | [7] 5.9 µM | [12] 13.1 µM | [15] 16.5 µM

COc1cc2nccc(Oc3ccc(NC(=O)Nc4ccc(F)cc4F)c(F)c3)c2cc1OC
inactive: [2] | [5]
active: [1] 0.833 µM | [3] 1.53 µM | [4] 9.35 µM

FC(F)(F)c1ccc(C=Cc2nc(COc3ccc(CCCCn4ccnn4)cc3)co2)cc1
active: [1] 0.0059 µM | [2] 0.0061 µM | [3] 0.0077 µM | [11] 0.0118 µM | [7] 0.469 µM | [13] 1.17 µM | [14] 0.261 µM | [9] 0.369 µM | [10] 0.261 µM | [16] 0.369 µM
inactive: [5]

O=C(Nc1ncc(SCCN2CCCC2)s1)[C@]1(c2ccc(S(=O)(=O)C3CC3)cc2)C[C@@H]1C1CCCCC1
inactive: [5]
active: [1] 23.5 µM | [2] 27.3 µM | [3] 24.3 µM | [4] 29.6 µM | [6] 20.9 µM | [7] 18.7 µM

CN(C)CCOc1cc(-c2cn[nH]c2)ccc1NC(=O)C1COc2ccccc2O1 (stereo unspecified)
inactive: [1] | [2] | [11] | [5] | [6]

Cc1ccc(S(=O)(=O)Nc2nc3ccccc3nc2Nc2ccc3nsnc3c2)cc1
active: [1] 0.0323 µM | [2] 0.0668 µM | [3] 0.0421 µM | [11] 0.0512 µM | [17] 9.1 µM | [13] 0.256 µM | [18] 1.29 µM | [15] 0.229 µM | [10] 16.2 µM
inactive: [5] | [12] | [9]

O=c1cc(-c2ccc(O)c(O)c2)oc2cc(O)cc(O)c12
inactive: [1] | [2] | [11] | [4] | [5] | [6]

CCN1CCC(n2cc(CNc3cc(Cl)c4ncc(C#N)c(Nc5ccc(F)c(Cl)c5)c4c3)nn2)CC1
inactive: [5]
active: [1] 14.8 µM | [2] 24.3 µM | [3] 17.2 µM | [11] 18.7 µM | [6] 23.5 µM | [7] 14.8 µM

CN[C@@H]1CN(c2ccc3c(=O)c(C(=O)O)cn(-c4nccs4)c3n2)C[C@@H]1OC
inactive: [5]
active: [1] 1.02 µM | [2] 9.43 µM | [3] 16.8 µM | [11] 14.4 µM | [17] 1.82 µM | [12] 1.29 µM | [13] 1.44 µM | [8] 1.82 µM | [14] 11.5 µM | [9] 0.811 µM | [18] 2.57 µM | [15] 1.15 µM

Cc1ccc(NC(=O)c2ccc(CN3CCN(C)CC3)cc2)cc1Nc1nc(-c2cccnc2)cs1
inactive: [4] | [5] | [6] | [7]
active: [1] 18.7 µM | [2] 21.7 µM | [3] 21.7 µM
